The target of assay [1] is Tumor necrosis factor (Homo sapiens) (UniProt P01375). Nature of the assay: qHTS assay to identify small molecules that stimulate Tumor Necrosis Factor-alpha (TNF-alpha) secretion (AID 651757; active = well fitted curve in the direction sought with a large enough effect in the signal ratio; the % refers to the signal ratio; note: potency is the fitted concentration of half-maximal effect). Put shortly:
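Secreted TNF-alpha quantified by TR-FRET sandwich of two labeled anti-TNF-alpha antibodies, incubated 3 hr at room temperature. Preceded by 17 hr, 37 C compound treatment of THP-1 cells at 3000 cells/well.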
Background: In qHTS, concentration-response curves come from the screen itself.

Assay [2] can be described thus: qHTS assay to identify small molecules that stimulate interleukin-8 (IL-8) secretion (AID 651758; active = well fitted activation curve with a large enough effect in the signal ratio; the % refers to the signal ratio; note: 0% is about no effect). In short, it runs like this: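 Compounds are added to THP-1 cells (2000 per well) and left 16 hrs at 37 C. A labeled anti-IL-8 antibody pair is then added, and IL-8 secretion is measured by time-resolved FRET after 1-3 hrs at room temperature.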
Assay [3] can be described thus: qHTS assay for environmental chemicals that activate the Aryl hydrocarbon Receptor (AhR) signaling pathway (AID 651777). For activation: % of control where 0% means no effect. Note: nearly all actives have a fitted effect of over 15% in size. Note: potency is the fitted concentration of half-maximal effect. As to conditions: 1A2-DRE human hepatoma cells, luciferase, 24 h; activation: stronger effect = higher value. Put shortly:
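Reporter gene assay: hepatoma cells with DRE/CYP1A2-luciferase, 24 hr compound incubation at 37 C, 5% CO2, luminescence after One-Glo (30 min, RT).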

Assay [4] has as its target Peroxisome proliferator-activated receptor alpha (Homo sapiens) (UniProt Q07869). Nature of the assay: qHTS assay for small molecule agonists of the peroxisome proliferator-activated receptor alpha (PPARalpha) signaling pathway (AID 651778). Note: % of control where 0% means no effect. As to conditions: PathHunter PPARalpha complementation, chemiluminescence, 6 h; stronger effect = higher value. Put shortly: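 Enzyme-fragment complementation assay in which ligand-bound PPARalpha translocates and forms an active enzyme that generates chemiluminescence. Cells were plated overnight, exposed to compound for 6 hr at 37 C, and then given detection reagent for 60 min at room temperature.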

Assay [5] addresses Nuclear receptor ROR-gamma (Homo sapiens) (UniProt P51449). Nature of the assay: qHTS assay for small molecule antagonists of the retinoid-related orphan receptor gamma (ROR-gamma) signaling pathway (AID 651802). Note: nearly all actives have a fitted effect of over 60% in size. Note: potency is the fitted concentration of half-maximal effect. Put shortly: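 Luminescence (One-Glo, 30 min RT) measured 16 h after compound addition and doxycycline induction at 37C. Reporter: RORE-luciferase under TET-inducible ROR-gamma in CHO cells.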

The nature of assay [6]: qHTS assay for small molecule agonists of the antioxidant response element (ARE) signaling pathway measured by Nrf2-dependant transcriptional activity (AID 720636; active = well fitted curve in the direction sought with a large enough effect in the repeat runs; an effect the other way counts as inactive or inconclusive;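 note: HepG2 cells with an ARE-driven luciferase reporter; % of control where 0% means no effect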). In short, it runs like this:
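Nrf2-dependent transcription is measured in ARE-luc HepG2 cells: compound is applied for 16 hr at 37 C after a 6 hr attachment period, and luciferase activity is quantified by luminescence using ONE-Glo.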

A short description of assay [7]: qHTS assay for small molecule antagonists of the retinoid-related orphan receptor gamma (ROR-gamma) signaling pathway - cell viability counter screen (AID 720652; active = well fitted curve in the direction sought with a large enough effect in the repeat runs; an effect the other way counts as inactive or inconclusive;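 note: series mostly up to about 92 µM; compound exposure lasted 16 hr before ATP read; % is set by controls: 0 for no effect and ±100 for the full control effect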). In short, it runs like this: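 Cytotoxicity counter screen: intracellular ATP (CellTiter-Glo luminescence) measured in the doxycycline-induced CHO RORE-luciferase reporter line after 16 hr compound exposure at 37 C, 5% CO2.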

Assay [8] is described as follows: qHTS assay for small molecule agonists of the antioxidant response element (ARE) signaling pathway measured by Nrf2-dependant transcriptional activity - cell viability counter screen (AID 720653; active = well fitted curve in the direction sought with a large enough effect in the repeat runs; an effect the other way counts as inactive or inconclusive; note: % is set by controls: 0 for no effect and ±100 for the full control effect). As to conditions: ARE-bla HepG2 viability, CellTiter-Glo ATP luminescence, 16 h; stronger effect = lower value. In short, it runs like this:
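ARE-bla HepG2 cells treated with compounds for 16 h at 37C; this counter screen measures viability as intracellular ATP by CellTiter-Glo luminescence after 30 min at room temperature.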

Assay [9] in a line: qHTS assay for cell viability of HEK293 cells (AID 743288). Note: % is set by controls: 0 for no effect and ±100 for the full control effect; nearly all actives have a fitted effect of over 50% in size. As to conditions: ATP luminescence (CellTiter-Glo), 18 h, stronger effect = lower value. Put shortly:
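Viable-cell counts were inferred from luciferase-based ATP content in HEK293 cells seeded at 2,000/well, pre-incubated ≥5 h, then dosed with DMSO-solubilised compounds for 18 h at 37 C.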

Assay [10] is described as follows: qHTS assay for cell viability of the p53RE-bla HCT-116 cell line (AID 743292). Note: % is set by controls: 0 for no effect and ±100 for the full control effect; nearly all actives have a fitted effect of over 55% in size. Put shortly:
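ATP-based luminescence, 16 h compound exposure at 37 C, p53RE-bla HCT-116 cells at 4,000/well.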

Assay [11] addresses Nuclear receptor subfamily 1 group I member 2 (Rattus norvegicus) (UniProt Q9R1A7). Nature of the assay: qHTS assay for small molecule activators of the rat pregnane X receptor (rPXR) signaling pathway (AID 651751; call rule not given here; note: 0% is about no effect). The conditions noted are these: rPXR reporter cells, luciferase (One-Glo), 24 h.
A short description of assay [12]: qHTS assay for small molecule activators of the human pregnane X receptor (PXR) signaling pathway (AID 720659; call rule not given here; note: 0% is about no effect).
Assay [13] is described as follows: qHTS assay for small molecule disruptors of the mitochondrial membrane potential - 1 hr assay (AID 651754; calls by dose curve; note: % is set by controls: 0 for no effect and ±100 for the full control effect; nearly all actives have a fitted effect of over 35% in size). In short, it runs like this:
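Mitochondrial potential in living HepG2 cells after 1 hr compound treatment at 37C was read with Mito-MPS dye added for a further 30 min. Red aggregate and green monomer fluorescence were measured; loss of potential leaves dye as cytoplasmic monomers.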

The nature of assay [14]: qHTS assay for small molecule disruptors of the mitochondrial membrane potential - 5 hr assay (AID 651755; calls by dose curve; note: % is set by controls: 0 for no effect and ±100 for the full control effect; nearly all actives have a fitted effect of over 40% in size). In short, it runs like this: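 Read-out: ratiometric Mito-MPS fluorescence, green monomer (ex 490/em 535) vs red mitochondrial aggregate (ex 540/em 590). HepG2 cells treated 5 hr at 37C before 30 min dye loading.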

Unmarked numbers belong to inactive results. Records with an inconclusive call do not appear. Activity calls are given as the source filed them. Unless noted, calls come from the whole dose curve; as a rule, active = well fitted curve in the direction sought with a large enough effect; inconclusive = small, poorly fitted or top-dose-only effect, or another doubt; inactive = no such curve, though single readings can be large; an effect the other way counts as inactive or inconclusive.

Sequence of Nuclear receptor ROR-gamma (Homo sapiens) (P51449 whole entry, looked up): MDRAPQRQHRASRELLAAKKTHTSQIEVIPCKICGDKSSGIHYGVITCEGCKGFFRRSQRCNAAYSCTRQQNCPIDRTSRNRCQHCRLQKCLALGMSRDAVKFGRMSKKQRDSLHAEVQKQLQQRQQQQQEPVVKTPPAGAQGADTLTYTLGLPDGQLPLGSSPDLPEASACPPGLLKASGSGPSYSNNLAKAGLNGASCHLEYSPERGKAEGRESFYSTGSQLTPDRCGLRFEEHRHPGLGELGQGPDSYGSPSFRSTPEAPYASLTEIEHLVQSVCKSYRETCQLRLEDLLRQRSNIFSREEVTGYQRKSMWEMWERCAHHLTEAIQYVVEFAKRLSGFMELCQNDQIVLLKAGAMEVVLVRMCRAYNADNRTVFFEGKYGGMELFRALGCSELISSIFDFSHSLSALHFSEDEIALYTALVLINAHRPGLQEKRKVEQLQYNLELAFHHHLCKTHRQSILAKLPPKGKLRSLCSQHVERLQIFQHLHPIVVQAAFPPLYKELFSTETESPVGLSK
Sequence of Tumor necrosis factor (Homo sapiens) (P01375 whole entry, looked up): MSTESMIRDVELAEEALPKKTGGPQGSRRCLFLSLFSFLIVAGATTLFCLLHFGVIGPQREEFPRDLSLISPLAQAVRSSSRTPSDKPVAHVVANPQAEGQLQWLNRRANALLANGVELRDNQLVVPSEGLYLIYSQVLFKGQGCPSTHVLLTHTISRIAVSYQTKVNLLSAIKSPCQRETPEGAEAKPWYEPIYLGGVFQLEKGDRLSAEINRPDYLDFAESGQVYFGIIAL
Sequence of Nuclear receptor subfamily 1 group I member 2 (Rattus norvegicus) (Q9R1A7 whole entry, looked up): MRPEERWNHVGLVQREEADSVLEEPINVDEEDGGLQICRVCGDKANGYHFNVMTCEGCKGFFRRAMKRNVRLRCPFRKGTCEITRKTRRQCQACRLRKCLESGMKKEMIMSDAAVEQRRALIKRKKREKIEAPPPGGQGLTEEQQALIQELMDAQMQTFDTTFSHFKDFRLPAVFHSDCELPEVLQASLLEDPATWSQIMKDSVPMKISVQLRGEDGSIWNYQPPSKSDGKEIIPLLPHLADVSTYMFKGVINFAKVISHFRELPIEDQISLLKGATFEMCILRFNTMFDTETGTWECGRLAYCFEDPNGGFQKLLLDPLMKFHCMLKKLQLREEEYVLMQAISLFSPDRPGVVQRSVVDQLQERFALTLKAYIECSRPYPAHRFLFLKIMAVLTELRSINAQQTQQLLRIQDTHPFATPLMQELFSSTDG
Sequence of Peroxisome proliferator-activated receptor alpha (Homo sapiens) (Q07869 whole entry, looked up, the tested form may be a part): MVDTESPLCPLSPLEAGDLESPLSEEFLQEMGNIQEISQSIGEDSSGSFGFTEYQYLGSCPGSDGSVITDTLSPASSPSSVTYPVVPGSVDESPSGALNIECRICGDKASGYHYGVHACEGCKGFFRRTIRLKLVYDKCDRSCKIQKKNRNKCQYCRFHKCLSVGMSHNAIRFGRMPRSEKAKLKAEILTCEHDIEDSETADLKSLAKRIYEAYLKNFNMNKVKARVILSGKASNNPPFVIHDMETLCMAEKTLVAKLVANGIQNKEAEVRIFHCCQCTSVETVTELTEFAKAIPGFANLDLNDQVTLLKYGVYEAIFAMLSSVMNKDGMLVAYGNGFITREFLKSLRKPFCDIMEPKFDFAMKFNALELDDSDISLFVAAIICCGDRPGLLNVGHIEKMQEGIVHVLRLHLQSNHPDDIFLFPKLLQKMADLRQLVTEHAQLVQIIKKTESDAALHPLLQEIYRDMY

In the case of `CCC(C)=O`, the Potency result in assay [1], in assay [2], in assay [5], in [7] and in assay [10] was “inactive” each time. In assay [3], the activation is -0.131%. Moreover, the max response in assay [4] was -7.5%; in assay [8], -4.32%; in assay [9], 4.69%; in assay [11], 4.73%. Also, the molecule was called inactive in assay [6] and in assay [12].
For the molecule `C=CCCCCCCC=C`, the Potency result in assay [13], in [14], in [1], in assay [5], in assay [7] and in assay [10] was “inactive” in each case. Further, in assay [3], the activation was 0.475%. Moreover, the figures for the max response in [4], in assay [8] and in [9] were 4.13%, 5.83% and 3%, respectively. The outcome in assay [6] was inactive.
For the molecule `Cc1ccc(S(=O)(=O)NC2CCCCC2)cc1`, the Potency entry in assay [13], in assay [14], in [1], in assay [2] and in assay [10] was “inactive” in each case. The activation in [3] is -0.456%. Besides, the max response was -1.4% in assay [4] and 1.13% in [8]. For the same molecule, the result in [6] was inactive.
As to `Nc1cccc(O)c1`, the Potency result in assay [1], in assay [5] and in assay [10] was “inactive” in each case. In addition, the activation in [3] is 2.45%. The max response was 0.244% in assay [4], -0.321% in assay [8], 2.15% in assay [9] and -3.29% in assay [11]. Besides, the call in assay [6] and in assay [12] was inactive.
Regarding `C=CCOC(=O)CCCCCCCC`, the Potency result in assay [1], in assay [2], in assay [5] and in assay [10] was “inactive” in each case. Further, in [3], the activation was -2.14%. In addition, the figures for the max response in assay [4], in assay [8] and in [11] were -0.94%, 3.3% and -5.54%, respectively. Moreover, the molecule was classed as inactive in assay [6] and in assay [12].
In the case of `CC(=O)C1(C)CC2=C(CCCC2(C)C)CC1C` (centres undefined), the Potency result in assay [1], in assay [5] and in assay [7] was “inactive” in each case. Also, the activation in assay [3] is -1.01%. The max response is -0.376% in assay [4], 5.61% in assay [8], -9.23% in [9] and 2.11% in assay [11]. Also, the result in assay [6] and in [12] was inactive.
Regarding `O=C(O)c1ccc(CO)o1`, the Potency entry in assay [13], in assay [14], in assay [1], in assay [5], in assay [7] and in [10] was “inactive” throughout. In addition, in assay [3], the activation is -0.734%. The max response is 15% in assay [4], -10.4% in assay [8] and 11.8% in assay [9]. The molecule was classed as inactive in [6] and in [12].
For the molecule `CCOC(=O)OCC`, the Potency result in assay [2], in assay [7] and in assay [10] was “inactive” in each case. Moreover, the activation in [3] was 0.303%. The max response in assay [4] was 3.76%; in [8] it was 2.96%; in assay [11], -3.24%. Also, the call in assay [6] and in assay [12] was inactive.
With `CCC(=O)/C=C/C1C(C)=CCCC1(C)C` (centres undefined), the Potency result in assay [13], in assay [14], in [1], in assay [2], in assay [5] and in assay [7] was “inactive” in each case. Moreover, the Potency entry in assay [10] was “inactive”. Moreover, the activation in assay [3] was -0.103%. Besides, the max response in [4] is 0.561%; in [8], 0.358%; in assay [9], 0.395%. Also, in [6], the outcome was inactive.
Regarding `COC(=O)CCCC(=O)OC`, the Potency result in [1], in assay [5], in assay [7] and in [10] was “inactive” throughout. In addition, the max response is -1.53% in [4], 4.37% in assay [8] and 1.21% in assay [11]. Further, the result in assay [6] and in assay [12] was inactive.
Consider `O=Cc1c(Cl)cccc1Cl`, for which the Potency entry in [1] and in assay [10] was “inactive” each time. Further, the activation in assay [3] is 1.15%. In addition, the max response in assay [4] was 25.1%; in assay [8] it was 11.9%; in assay [9], -9.95%; in [11], 8%. The Potency in assay [5] was 16.8 µM (active). The call in assay [6] was inactive.
Take `CC#N`: the Potency entry in assay [13], in [14], in assay [1], in assay [2], in assay [7] and in assay [10] was “inactive” each time. In addition, the activation in [3] is 0.208%. For the same molecule, the values for the max response in assay [4], in assay [8] and in assay [9] were -2.21%, -0.353% and -9.36%, respectively. For the same molecule, the molecule was classed as inactive in [6] and in assay [12].
With `Cc1ccc2nc(-c3ccc(N)cc3)sc2c1S(=O)(=O)O`, the results for the Potency in [1] and in [3] were 8.41 µM (active) and 39.8 µM (active), respectively. For the same molecule, the max response in assay [4] is 2.42%; in assay [8] it was -24.5%; in [9], -7.88%. Moreover, the Potency result in [7] and in assay [10] was “inactive” throughout.
For `C[C@@H]1CC2(OC3C[C@@]4(C)C5=CC[C@H]6C(C)(C)C(O[C@@H]7OC[C@@H](O)[C@H](O)[C@H]7O)CC[C@@]67C[C@@]57CC[C@]4(C)C31)OC(O)C1(C)OC21` (some centres undefined), the Potency entry in [13], in assay [14], in [1], in [2] and in [10] was “inactive” each time. The activation in assay [3] is -0.875%. For the same molecule, the max response is 8.86% in [4] and -9.95% in assay [9]. In addition, in assay [5], the Potency is 21.1 µM (active). Also, the molecule was called inactive in assay [6] and in assay [12].
In the case of `O=Nc1ccc(NO)cc1`, the activation in assay [3] was 6.63%. The max response in assay [4] was -1.48%; in [8], 2.71%; in assay [9], -9.92%; in [11], -3.74%. Besides, the molecule was called inactive in [6] and in assay [12]. The Potency entry in assay [10] was “inactive”.
On to `Nc1nc(-c2ccccc2)cs1`, for which the Potency result in assay [13], in assay [14], in assay [1], in assay [7] and in assay [10] was “inactive” each time. Also, the Potency in assay [3] is 35.5 µM (active). The results for the max response in assay [4], in [8] and in assay [9] were 22.8%, 4.04% and 0.545%, respectively.
`CC(C)(C)c1ccc(OCC2CO2)cc1` (centres undefined): the Potency entry in assay [13], in assay [14], in assay [5] and in [10] was “inactive” each time. Besides, in [3], the activation was 8.83%. Also, the max response was -5.01% in assay [4], 4.81% in assay [8] and 3.48% in assay [9]. In addition, in assay [6], the call was inactive.
Turning to `C=CCCCC`, the Potency entry in [1], in assay [5], in assay [7] and in assay [10] was “inactive” in each case. Moreover, the activation in assay [3] is 0.475%. Besides, the figures for the max response in [4], in [8] and in [11] were -2.42%, -4.9% and 0.496%, respectively. The outcome in [6] and in [12] was inactive.
